RORg inh – blocks mouse ROR gamma transcriptional activity. Drosophila S2 Gal4-RORgamma UAS-luciferase reporter, 20 h. Potency, µM (titrated, usually from 53.6 µM), hits mostly inhibitors. 5.4% of 310,000 active. AID 2551; further: nearly all actives have a fitted effect of over 60% in size
Target sequence (P51450 whole entry, looked up, the tested form may be a part): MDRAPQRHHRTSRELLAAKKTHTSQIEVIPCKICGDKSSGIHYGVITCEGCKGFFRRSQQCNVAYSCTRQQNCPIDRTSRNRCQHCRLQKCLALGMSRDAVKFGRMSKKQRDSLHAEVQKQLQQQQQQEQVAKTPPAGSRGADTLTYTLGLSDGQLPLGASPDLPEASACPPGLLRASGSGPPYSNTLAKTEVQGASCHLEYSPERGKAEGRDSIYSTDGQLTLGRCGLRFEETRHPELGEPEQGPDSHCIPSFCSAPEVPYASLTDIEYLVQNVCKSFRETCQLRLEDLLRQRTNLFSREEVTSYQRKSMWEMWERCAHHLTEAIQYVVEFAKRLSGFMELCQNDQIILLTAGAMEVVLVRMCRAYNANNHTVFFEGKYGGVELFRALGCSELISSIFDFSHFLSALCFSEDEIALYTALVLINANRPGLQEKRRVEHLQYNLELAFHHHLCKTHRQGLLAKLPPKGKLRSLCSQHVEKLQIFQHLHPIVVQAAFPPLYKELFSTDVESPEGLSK
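Read-out: Photinus luciferase luminescence; inhibitors lower reporter signal. Insect Schneider cells with Gal4-ROR gamma fusion under metallothionein promoter, UAS reporter; 700 uM final copper sulfate induction, 20 hr, ambient temperature.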
KinaseGlo FLuc – counter-screen: inhibitors of Kinase-Glo firefly luciferase | Kinase-Glo luciferase, ATP luminescence, 8 min | Potency, µM (top dose mostly 38.3 µM), most hits filed as inhibitors | AID 1379 | 0.28% of 200,000 active; further: nearly all actives have a fitted effect of over 60% in size
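Compound is pinned into ATP-containing buffer (10 uM ATP, imidazole pH 7.2, 7 mM MgCl2). Kinase-Glo luciferase reagent is then added. Light output is recorded following an 8-min room-temperature incubation.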
Gal4-VP16 FLuc – counter-screen for ROR gamma inhibitors: Gal4-VP16 reporter; Drosophila S2 Gal4-VP16 UAS-luciferase, luminescence, 20 h; Potency, µM (series often up to 53.6 µM), actives largely listed as inhibitors; 3.5% of 310,000 active; AID 2546;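 further: Gal4-VP16 expression switched on by copper sulfate through the metallothionein promoter; nearly all actives have a fitted effect of over 50% in size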
Of the large screens only hits and unclear results are named; the others gave an inactive call. Rows were chosen to be rich in hits. Some 6.4% of all compounds tested hit in one or more screens of this group. The call rests on the fitted dose curve; in most records, active means well fitted curve in the direction sought with a large enough effect; inconclusive means small, poorly fitted or top-dose-only effect, or another doubt; inactive means no such curve, though single readings can be large; an effect the other way counts as inactive or inconclusive.

C[C@H](NC(=O)c1nc[nH]c1C(=O)N[C@@H](Cc1ccccc1)C(=O)OCc1ccccc1)C(=O)OCc1ccccc1	RORg inh 11µM, Gal4-VP16 FLuc inconclusive (no result: KinaseGlo FLuc)
C/C(=N\NC(=O)c1ccccc1)c1cccc(Br)c1	Gal4-VP16 FLuc inconclusive
CCN(CC)S(=O)(=O)c1cccc(NC(=S)NC(=O)/C=C/c2ccc(S(=O)(=O)N3CCOCC3)cc2)c1	RORg inh inconclusive
Cc1nc(-c2coc3cc(OCC(=O)O)ccc3c2=O)cs1	RORg inh 7.1µM, KinaseGlo FLuc inconclusive, Gal4-VP16 FLuc 6.3µM
CN(C(=O)c1ccoc1)c1ccccc1I	none (no result: KinaseGlo FLuc)
CCOc1ccc(CCNC(=O)CCNC(=O)c2ccc(Br)cc2)cc1OCC	none (no result: KinaseGlo FLuc)
CCOC(=O)c1oc2cccc(OCC(O)CNC(C)C)c2c1C (stereo not given)	Gal4-VP16 FLuc 16µM
O=C(NN=C1CCN(Cc2ccccc2)CC1)c1cc(Br)ccc1O	RORg inh 3.5µM, Gal4-VP16 FLuc inconclusive
S=c1nc[nH]c2c1[nH]c1ccc(Cl)cc12	none (no result: KinaseGlo FLuc)
O=C(COC(=O)c1cc(Cl)ccc1[N+](=O)[O-])NCc1ccc(Cl)cc1Cl	none
O=C(N/N=C/c1c[nH]c2ccccc12)c1cccc([N+](=O)[O-])c1	RORg inh 13µM, Gal4-VP16 FLuc inconclusive
CCOC(=O)c1ccc(NC(=O)c2nc[nH]c2C(=O)NC)cc1	RORg inh 10µM (no result: KinaseGlo FLuc)
COc1ccccc1OP(=O)(O)Oc1ccccc1OC	none
CC(C)CC(=O)Nc1ccc(C(=O)CN2CCC(C)CC2)cc1	none (no result: KinaseGlo FLuc)
CC(=O)Nc1nonc1-c1nc2ccccc2n1CCC(C)C	RORg inh 12.6µM
Cn1c(CNC(=O)CNS(=O)(=O)c2ccc(F)cc2F)cc(=O)n(C)c1=O	none (no result: KinaseGlo FLuc)
CCOc1ccc(Br)cc1C(=O)N/N=C/c1c[nH]c2ccccc12	none (no result: KinaseGlo FLuc)
CC(C)c1cc(-c2n[nH]c(=S)n2Cc2ccccc2)cs1	RORg inh 0.56µM, Gal4-VP16 FLuc inconclusive
CC1CN(CC(=O)NCc2ccc(F)cc2)CC(C)O1 (stereo not given)	none (no result: KinaseGlo FLuc)
Cc1ccc(CN2CCN(Cc3cccn3-c3nccs3)CC2CCO)cc1 (stereo not given)	none
CCS(=O)(=O)N1Cc2ccccc2CC1C(=O)Nc1nc2ccccc2s1 (stereo not given)	RORg inh 3.5µM, Gal4-VP16 FLuc 4.5µM
CCOC(=O)C(C)Sc1ccc2nnc(CCNS(=O)(=O)c3ccccc3)n2n1 (stereo not given)	none
C#CCOc1coc(COC(=O)c2ccccc2)cc1=O	none (no result: KinaseGlo FLuc)
COc1ccc(NC(=O)COc2ccc(/C=N/O)cc2OC)cc1	RORg inh inconclusive, Gal4-VP16 FLuc inconclusive
C/C(=N\NC(=O)C(N)=O)c1ccc(OC(F)F)cc1	none
CCCOc1cc(C)c(S(=O)(=O)NC2CC(C)(C)NC(C)(C)C2)cc1C	none
CC(CNC(=O)CCS(=O)(=O)c1ccc2c(c1)NC(=O)CO2)c1ccccc1 (stereo not given)	none (no result: KinaseGlo FLuc)
CCSc1nnc(NC(=O)CN(C)S(=O)(=O)c2ccc(F)cc2)s1	none
CCCC[n+]1ccn(C2=C([O-])c3ccccc3C(=O)/C2=N\S(=O)(=O)c2ccc(Br)cc2)c1	Gal4-VP16 FLuc inconclusive
O=C(C[n+]1cn(C(F)F)c2ccccc21)c1ccc(OC(F)F)cc1	none
CN1C(N)=NC(=O)/C1=C\c1ccc(Br)cc1	none (no result: KinaseGlo FLuc)
Cc1cccc(CSCCNC(=O)COc2ccc(Cl)cc2)c1	none
Cc1noc(C)c1C(=O)N1CCC2(CCN(Cc3ccc(C#N)cc3)CC2)CC1	none
COc1cc(/C=N/NC(N)=S)ccc1OCC(=O)N1CCOCC1	none
COc1ccc(/C=C/C(=O)Nc2cccc(C(C)=O)c2)cc1	RORg inh 3.2µM, Gal4-VP16 FLuc 6.3µM
CC(=O)Nc1ccc(SCCN2CCN(CC(C)C)CCC2=O)cc1	none (no result: KinaseGlo FLuc)
COc1ccc(S(=O)(=O)NCC(=O)N(CC2CCCO2)C(C(=O)NC2CCCC2)C(C)C)cc1 (stereo not given)	none (no result: KinaseGlo FLuc)
COc1cc(C(=O)NNC(=O)c2ccc(NC(C)=O)cc2)cc(OC)c1OC	none
COc1cccc(OCC(=O)NNC(=O)C(=O)Nc2ccc(OC)cc2OC)c1	none (no result: KinaseGlo FLuc)
CCCCC(=O)NC(=S)Nc1nnn(CCC)n1	RORg inh 0.11µM, Gal4-VP16 FLuc 0.56µM
CCN1c2ccccc2-c2nc3ccccc3n2C1c1cccs1 (stereo not given)	RORg inh 13µM, Gal4-VP16 FLuc inconclusive
CCCCCCC#CC1C=CC(Oc2ccc(C=O)cc2)C(CO)O1 (stereo not given)	none (no result: KinaseGlo FLuc)
O=C(CSc1ccc(-c2ccccn2)nn1)c1ccc([N+](=O)[O-])cc1	RORg inh 4.47µM, Gal4-VP16 FLuc inconclusive
CCOC(=O)N1CCN(CC(=O)Nc2c(C(=O)OC)[nH]c3cc(C)ccc23)CC1	none
CC(C)(C)OC(=O)CNC(=O)c1nc[nH]c1C(=O)N1CCc2ccccc2C1	RORg inh 11µM, Gal4-VP16 FLuc inconclusive (no result: KinaseGlo FLuc)
O=C(CNC(=O)c1ccccc1F)N/N=C/c1cc(Br)ccc1OC(=O)/C=C/c1ccco1	RORg inh 2.5µM, Gal4-VP16 FLuc 3.2µM
CCC(NC(=O)NC1CCCCC1)c1ccccc1 (stereo not given)	RORg inh inconclusive
Cc1ccc(S(=O)(=O)N(C)C)cc1NC(=O)C(C)N(C)Cc1sccc1C (stereo not given)	RORg inh inconclusive (no result: KinaseGlo FLuc)
COc1ccc(/C=N/NC(=O)c2ccc3nc[nH]c3c2)cc1	none (no result: KinaseGlo FLuc)
Cc1sc2ncn(CC(=O)NCCCC(=O)N3CCN(Cc4ccc5c(c4)OCO5)CC3)c(=O)c2c1C	none
Cc1cccc(C(=O)NNC2=CC(=O)CC(C)(C)C2)c1O	RORg inh inconclusive (no result: KinaseGlo FLuc)
Cc1nn2c(NCc3cccnc3)c3c(nc2c1-c1ccccc1)CCC3	none (no result: KinaseGlo FLuc)
CC(C)c1ccc(C(=O)OCC(=O)NC2CCCC2)cc1	none (no result: KinaseGlo FLuc)
COc1ccccc1C/C(N)=N/OC(=O)/C=C/c1ccccc1	RORg inh 5.62µM
CC1(C)Cc2ccccc2C(C(=O)c2ccccc2)=N1	RORg inh 7.9µM (no result: KinaseGlo FLuc)
O=C(CN(C(=O)c1csnn1)c1cccc(Cl)c1)NCCc1ccccc1	none (no result: KinaseGlo FLuc)
C=CCN(CC=C)C(=S)NC(=O)/C=C/c1ccccc1	RORg inh 14.1µM
CCOc1cc(-c2nc3ccccn3c2NCC2CCCO2)ccc1O (stereo not given)	Gal4-VP16 FLuc inconclusive
COc1ccccc1NC1=C(C)C(=O)CC1	RORg inh 13µM
Cc1noc(C)c1-c1nc(Nc2ccncc2)c2ccccc2n1	RORg inh 8.9µM
COc1ccc(C)c2sc(=NC(=O)c3ccc(C(C)=O)cc3)n(C)c12	none (no result: KinaseGlo FLuc)
CNC(=S)N1CCN(S(=O)(=O)c2ccc3ccccc3c2)CC1	none (no result: KinaseGlo FLuc)
O=C(Nc1nnc(Cc2ccc(Cl)cc2)s1)c1cccs1	RORg inh inconclusive
COc1ccc2c(c1)C(c1ccccc1OC)CC(=O)O2 (stereo not given)	none
CCN(CC(=O)NCc1ccc(F)cc1)Cc1cc(=O)n2ccsc2n1	none
COc1cc(/C=N/Nc2nncn2/N=C/c2ccc(O)c(OC)c2)ccc1O	KinaseGlo FLuc 10µM, Gal4-VP16 FLuc inconclusive

Assay outcomes as filed in PubChem.
